Pf Dd2 growth: Plasmodium falciparum Dd2 growth inhibition. P. falciparum Dd2 growth, SYBR Green, 72 h. Potency, µM (series often up to 28.9 µM), inactives show at the highest dose activity, negative = inhibition, usual class: inhibitors. actives 4.3% (n = 120,000). AID 1347417; active means well fitted inhibition curve with a large enough effect;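 further: plate controls were DMSO vehicle for no effect and reference drug for full effect; nearly all actives have a fitted effect of over 65% in size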
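Readout: SYBR Green fluorescence, 485 nm excitation, 535 nm emission, after ~16 h lysis at 37C. Before that, Dd2-infected red cells (2.5% hematocrit) grew 72 h with compound, 29 uM top final concentration.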
* marks the source's active call; other numbers are inactive results; [ ] = another dose, or the depositor's remark. The entries come from a sample that favours hits as a whole. Potency means the concentration at half of the fitted maximal effect.

Screening COc1ccc(CCNC(=O)c2ccc3c(c2)N(Cc2ccccc2Cl)C(=O)c2ccccc2S3)cc1OC returned Pf Dd2 growth 11.2µM*.
`OCc1cccc(-c2ccc3ncc(Nc4ccccc4F)n3n2)c1` gave Pf Dd2 growth -5.8%[44.1 µM].
For CN1C(=O)c2cccn2CC1CNC(=O)c1cn[nH]c1-c1ccccc1 (stereo not drawn) the results were Pf Dd2 growth 6.3%.
COCc1ncc(CN2CCC(Cc3nncn3-c3ccccc3)CC2)cn1 was read as Pf Dd2 growth -7.8%.
`COCCNC(=O)c1ccc(-c2ncc3cnc(-c4cccc(F)c4)cn23)cc1` gave Pf Dd2 growth inactive.
CC(=O)NC1CC2(CCN(C(=O)Cc3ccc(O)cc3)CC2)c2ccccc21 (stereo not drawn) was read as Pf Dd2 growth 1.5%.
For CCOC(=O)CCNC(=O)N1C[C@@H](Oc2cccnc2)C[C@H]1C(=O)N1CCCC1 the results were Pf Dd2 growth 53.6%.
For O=C(O)CC1(CC(=O)N[C@H]2CO[C@H]3[C@@H]2OC[C@H]3O)CCCC1 the results were Pf Dd2 growth -17.4%[44.1 µM].
For CC(=O)N1CCC(C2CCN(C(=O)NCCc3ccccc3)C2)CC1 (stereo not drawn) the results were Pf Dd2 growth -24.7%.
Cc1nc(NC(=O)C2CC(=O)N(c3n[nH]c4cc(Br)ccc34)C2)sc1C (stereo not drawn) was read as Pf Dd2 growth -24.4%.
C[S+](=O)([O-])N1Cc2ccccc2CC2(CCCN(CCc3ccccc3)C2)C1 (stereo not drawn) was read as Pf Dd2 growth -29.1%.
Screening O=C(Nc1ccc2ncnc(N3CCCCC3)c2c1)c1cc(F)cc(F)c1 returned Pf Dd2 growth -19.9%.
`Cc1nc(-c2ccco2)cc([C@H]2CN3CC[C@H]2C[C@@H]3CNCc2ccccc2)n1` gave Pf Dd2 growth 1.12µM*.
For CN(C)c1ccc2ncc(Nc3cccc(C(F)(F)F)c3)n2n1 the results were Pf Dd2 growth inactive.
`Cn1cc(CCC(=O)NCc2ccc(Cl)cc2)c2ccccc21` gave Pf Dd2 growth 28.7%.
Screening Cn1cnnc1CC1CCN(C(=O)c2ccc(Oc3ccccc3)o2)CC1 returned Pf Dd2 growth 8.9%.
Screening CCn1nccc1C(=O)NCC(=O)N1CCCCCNC(=O)CC1c1ccccc1 (stereo not drawn) returned Pf Dd2 growth -14.0%.
CN(C)CC(O)c1cc2n(n1)CCCN(C(=O)c1cccc(N(C)C)c1)C2 (stereo not drawn) was read as Pf Dd2 growth 3.4%.
Screening COCCN1Cc2nc(Nc3ccc(C(F)(F)F)cc3)ccc2OCC1=O returned Pf Dd2 growth 12.6µM*.
For Cc1ccc(CC(=O)Nc2ccc(-c3nnc4n3CCCC4)cc2)cc1 the results were Pf Dd2 growth inactive.
COc1ccc(-c2nc3scc(CCNC(=O)c4cc(OC)cc(OC)c4)n3n2)cc1 was read as Pf Dd2 growth 7.08µM*.
For CCCC(=O)NCCc1nc2ccccc2n1Cc1c(F)cccc1Cl the results were Pf Dd2 growth -21.2%.
For CN(C)c1cccc(C(=O)N2CCC3(CC2)NC(=O)N(c2cccc(Cl)c2)N3)c1 the results were Pf Dd2 growth -10.8%.
Nc1nc2c(c(C(=O)N[C@H](c3ccccn3)C3CC(O)C3)n1)CCCC2 (stereo partly drawn) was read as Pf Dd2 growth -24.0%.
`O=C(c1nccnc1C(=O)N1CCC2(CCCNC2)C1)N1CCCCC1` (stereo not drawn) gave Pf Dd2 growth -0.1%.
`CS(=O)(=O)CCN1C[C@@H](C(=O)O)[C@H](c2cccnc2)C1` gave Pf Dd2 growth -5.8%.
`CCCN1CCCC2(Cc3ccccc3CN(C(=O)Cc3ccccc3)C2)C1` (stereo not drawn) gave Pf Dd2 growth 6.31µM*.
Screening Cc1cc(CN2C[C@@H](CO)[C@H](NC(=O)C3CC3)C2)n(C)n1 returned Pf Dd2 growth 9.7%.
For CCOc1ccc(CC(=O)N2CCc3cc(OC)c(OC)cc3C2COc2ccc3c(C)cc(=O)oc3c2)cc1 (stereo not drawn) the results were Pf Dd2 growth 3.98µM*.
Screening CNC(=O)c1c(NC(=O)/C=C/c2ccccc2Cl)sc2c1CCC2 returned Pf Dd2 growth -16.5%.
For COc1cc(NC(=O)O[C@@H]2CC[C@]3(C)C(CC[C@@H](O)[C@H]3CC(=O)N3CCCCC3)[C@]2(C)CO)cc(OC)c1OC (stereo partly drawn) the results were Pf Dd2 growth 5.01µM*.
Screening O=C1Nc2ccccc2CN(Cc2ccc(C(F)(F)F)cc2)C12CCNCC2 returned Pf Dd2 growth 6.31µM*.
For CC(=O)NCC(=O)N1Cc2ccccc2CC2(CCN(C)C2)C1 (stereo not drawn) the results were Pf Dd2 growth 5.7%.
COc1ccccc1C(=O)N1CCC(c2c[nH]c3ccccc23)(c2c[nH]c3ccccc23)CC1 was read as Pf Dd2 growth 3.55µM*.
`CN(c1ncnc2c1c(-c1ccccc1)cn2-c1ccc(F)cc1)C1CCCCC1` gave Pf Dd2 growth -7.4%.
For CCOC(=O)c1cccc(NC(=O)C2CCCN(c3nnc(C)c4c(C)n(-c5ccccc5)nc34)C2)c1 (stereo not drawn) the results were Pf Dd2 growth inactive.
For CCOCCCNc1ncnc2c1CN(C1CCNCC1)C(=O)CN2C the results were Pf Dd2 growth -8.0%.
Screening CC[C@H]1CN(C(C)=O)CC[C@H]1CC(=O)Nc1nccs1 returned Pf Dd2 growth -12.6%[44.1 µM].
CCc1nn(-c2ccc(OC)cc2)c(Oc2ccccc2F)c1CCC(=O)NCC1CC1 was read as Pf Dd2 growth -5.5%.
Screening NCc1cccc(-c2ccccc2F)c1 returned Pf Dd2 growth 11.2µM*.
O=C(c1cccc(Cl)c1)N1CCC2(CC1)CC(O)CCO2 (stereo not drawn) was read as Pf Dd2 growth -5.0%.
Screening CCc1cc(=O)n(CC(=O)N2CCN(c3ccc(OC)cc3)CC2)c(N2CCOCC2)n1 returned Pf Dd2 growth inactive.
For COc1ccc(C2(C(=O)N3CCC4(CCCN(C)C4=O)C3)CCCC2)cc1 (stereo not drawn) the results were Pf Dd2 growth -8.2%.
For O=C1Cc2cc(S(=O)(=O)Nc3cccc(C(F)(F)F)c3)cc3c2N1CCC3 the results were Pf Dd2 growth inactive.
Screening C[C@@H](NC(=O)c1cnccn1)c1onc(-c2cccnc2)c1C(=O)O returned Pf Dd2 growth 1.5%[44.1 µM].
For Cc1ncoc1C(=O)N1CC[C@H]2C(=O)NCCCCCCN(Cc3ccncc3)[C@@H]2C1 the results were Pf Dd2 growth -0.1%.
For O=C(Nc1ccccc1)N1CCC(Oc2ccccc2)C1 (stereo not drawn) the results were Pf Dd2 growth -0.3%.
For Cc1nc(-c2ccc(C(F)(F)F)cc2)cc([C@H]2CN3CC[C@H]2C[C@@H]3CNC(=O)N2CCOCC2)n1 the results were Pf Dd2 growth inactive.
`O=C(CCS(=O)(=O)c1cc(Br)cc2c1N(C(=O)C1CC1)CC2)Nc1ccc(F)cc1` gave Pf Dd2 growth 3.98µM*.
`COC(=O)[C@@H]1Cc2ncn(C(C)C)c2CN1C(=O)c1ccccc1` gave Pf Dd2 growth -2.1%[44.1 µM].
Screening COc1ccc(Cl)cc1C(=O)N1CCC2(CC1)NC(=O)N(c1ccccc1)N2 returned Pf Dd2 growth -19.1%.
`NCc1cccc(-c2cccc(C(F)(F)F)c2)c1` gave Pf Dd2 growth 11.2µM*.
`CSc1cccc(NC(=O)NC[C@H]2C[C@@H]3CCN2C[C@@H]3CN(C)c2ccccc2)c1` gave Pf Dd2 growth 8.91µM*.
CCCCN(Cc1ccccc1)S(=O)(=O)c1cc(Br)cc2c1N(C(C)=O)CC2 was read as Pf Dd2 growth inactive.
For Cc1nc(C2(C)CCN(C(=O)CCc3nc4ccccc4[nH]3)CC2)no1 the results were Pf Dd2 growth 17.9%.
